# Reference: PubChem BioAssay
# Values joined by “and” are separate entries in the source; they are usually repeats but may differ in a detail not shown here. Equal entries are not always repeated. Inconclusive results are not listed. Active and inactive are the calls of the source. Unless noted, no stated cut-off is given here; in the data, active means parasite load remaining mostly below about 12% (no sharp cut-off); inactive means mostly above about 10%.
# Tests used:
# [1] = compounds altering circadian rhythm period length – cell-based, LOPAC library, luminescence reporter (AID 2774; call rule not given here;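 further: values are relative to mean of DMSO wells on each plate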); conditions: circadian reporter cells, at 7 µM, actives lie on both sides
# [2] = P. berghei load reduction in hepatocytes – cell-based, HepG2, luciferase luminescence, HepG2 viability, primary screen (AID 624349);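 further: 100% = mean of DMSO negative control wells on the same plate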; conditions: P. berghei liver stage in HepG2, luciferase luminescence, concentration not given here; parasite load remaining: stronger effect = lower value; viability: measured here: HepG2 viability without parasites
# [3] = system: Hepatitis C virus NS3 helicase; assay: blockers of NS3h binding to ssDNA – biochemical, fluorescence polarization, LOPAC1280 library, primary screen (AID 687035; in the data active means inhibition above about 37%); conditions: Purified HCV NS3 helicase, Cy5-dT15 ssDNA binding fluorescence polarization; stronger effect = higher value; concentration not given here
# [4] = compounds altering Cy5-DNA-NS3h complex signal – biochemical, LOPAC1280, artefact control for HCV NS3 helicase inhibitor project (AID 687037; call rule not given here); conditions: Cy5-DNA-NS3h complex fluorescence interference counterscreen
# [5] = EMT-state selective cytotoxicity in co-culture – imaging, PC-3E GFP, TEM4-18 mCherry, primary screen (AID 1345086;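 active means compounds killing one labelled cell type while sparing the other, by normalised counts and ratio limits, not self-fluorescent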;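 on all read-outs here: cells exposed to compound for 72 h before imaging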;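 on red/green cell ratio (normalised): normalised mesenchymal count divided by normalised epithelial count so high means epithelial killing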); conditions: PC-3E GFP / TEM4-18 mCherry co-culture, imaging cell counts, at 1 µM; for red/green cell ratio (normalised): actives lie on both sides, counts scaled to control wells, 1 = unselective
# [6] = viability loss in pontine glioma line – cell-based, SU-DIPG-XIII, MIPE4.0, CellTiter-Glo, qHTS, dose response (AID 1347061; cut-off not given, nearly all actives have AC50 up to about 37 µM;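 further: cells exposed to compound for 48 hours before readout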); conditions: CellTiter-Glo ATP luminescence
# [7] = viability loss in pontine glioma line – cell-based, JHH-DIPG-1, MIPE4.0, CellTiter-Glo, qHTS, dose response (AID 1347062; cut-off not given, nearly all actives have AC50 up to about 27 µM); conditions: JHH-DIPG-1 viability, CellTiter-Glo ATP luminescence
# [8] = viability loss in pontine glioma line – cell-based, SU-DIPG-IV, MIPE4.0, CellTiter-Glo, qHTS, dose response (AID 1347063; cut-off not given, nearly all actives have AC50 up to about 30 µM;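 further: compound exposure lasted 48 hours before the viability readout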); conditions: CellTiter-Glo ATP luminescence
# [9] = growth inhibition of DIPG cells – cell-based, MIPE4.0 library, CellTiter-Glo luminescence, qHTS (AID 1347066; cut-off not given, nearly all actives have AC50 up to about 30 µM;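 further: cells exposed to compound for 48 hours before readout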); conditions: SU-DIPG-VI viability, CellTiter-Glo ATP luminescence
# [10] = viability loss with induced miR-34 in A549 – imaging, A549 dox-inducible miR-34, nuclei and caspase counts, primary screen (AID 1347080;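 active means compounds whose cell count with miR-34 switched on is under 0.7 times the count with it off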); conditions: A549 miR-34 inducible, Hoechst nuclei count, 48 h
# [11] = blockers of cellular phospholipid synthesis – cell-based, LOPAC library, screen 4, primary screen (AID 1347384; call rule not given here); conditions: animal cells, phospholipid biosynthesis inhibition screen; at 10 µM
# [12] = galactose survival enhancers in mitochondrial complex I cybrids – cell-based, galactose medium, ATP luminescence, primary screen (AID 1645843;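 active means z-score of at least 1.8 in each of two replicates, scored against plate mean and spread of sample wells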;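 further: positive z means more ATP and so rescue of galactose-driven cybrid death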); conditions: complex I mutant cybrid cells, 72 h, stronger effect = higher value
# [13] = viability loss in pontine glioma line – cell-based, SU-DIPG-XVII, MIPE5.0, CellTiter-Glo, qHTS, dose response (AID 1347060; cut-off not given, nearly all actives have AC50 up to about 26 µM); conditions: CellTiter-Glo ATP luminescence
# [14] = viability loss in pontine glioma line – cell-based, SU-DIPG-XIII, MIPE5.0, CellTiter-Glo, qHTS, dose response (AID 1347064; cut-off not given, nearly all actives have AC50 up to about 23 µM); conditions: CellTiter-Glo ATP luminescence
# [15] = JHH-DIPG-1 glioma cell viability, MIPE5.0 library, CellTiter-Glo luminescence, qHTS (AID 1347067; cut-off not given, nearly all actives have AC50 up to about 26 µM;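 further: cells exposed to compound for 48 hours before readout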); conditions: JHH-DIPG-1 glioma viability, CellTiter-Glo ATP luminescence
# [16] = growth inhibition of DIPG cells – cell-based, MIPE5.0 library, qHTS (AID 1347068; cut-off not given, nearly all actives have IC50 up to about 30 µM); conditions: SU-DIPG-XXV viability
# [17] = MELAS cybrid and Rieske KO viability enhancers – cell-based, MELAS cybrids, Rieske KO mouse fibroblasts, CellTiter-Glo, primary screen (AID 1508586;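 active means mean z-score across replicates of 1.96 or higher in either the MELAS or the Rieske mutant cell line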;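 further: z relative to plate mean and SD of compound and empty wells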); conditions: low glucose
# [18] = biological target: NAD(+) hydrolase SARM1 (Homo sapiens) (UniProt Q6SZW1); assay: blocking NAD cleavage by SARM1 SAM-TIR – cell lysate, NAD-Glo luminescence (AID 1508614;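 active means compound whose remaining NAD level is above about 45 nM, limit read from the data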); conditions: SAM-TIR HEK293T lysate NADase, at 1 µM, stronger effect = higher value
# [19] = biological target: Mitogen-activated protein kinase 7 (Homo sapiens) (UniProt Q13164); assay: Gal4-ERK5 driven luciferase induction – cell-based, HTS, primary screen (AID 1508626;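 active means luciferase signal above three times the same-plate solvent-only control wells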;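 further: luciferase driven by Gal4-ERK5 fusion binding five Gal4 sites before minimal TATA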); conditions: HeLa Gal4-ERK5 transactivation, 18 h, at 5 µM, stronger effect = higher value
# [20] = viability loss in pontine glioma line – cell-based, SU-DIPG-XXV, MIPE5.0, CellTiter-Glo, qHTS, dose response (AID 1347065; cut-off not given, nearly all actives have AC50 up to about 26 µM;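 further: cells exposed to compound for 48 hours before ATP readout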); conditions: CellTiter-Glo ATP luminescence
# [21] = measured here: epithelial PC-3E GFP cell survival
# [22] = measured here: mesenchymal TEM4-18 mCherry cell survival
# [23] = stronger effect = lower value, cell number ratio, induced over uninduced
# [24] = measured here: relative caspase fold change +Dox/-Dox
# [25] = measured here: total cells with miR-34 induction, stronger effect = lower value
# [26] = measured here: total cells without miR-34 induction
# [27] = MELAS cybrid survival, CellTiter-Glo 48 h, stronger effect = higher value
# [28] = Rieske KO mouse fibroblast survival, CellTiter-Glo 72 h
# Sequence of NAD(+) hydrolase SARM1 (Homo sapiens) (Q6SZW1 whole entry, looked up, the tested form may be a part): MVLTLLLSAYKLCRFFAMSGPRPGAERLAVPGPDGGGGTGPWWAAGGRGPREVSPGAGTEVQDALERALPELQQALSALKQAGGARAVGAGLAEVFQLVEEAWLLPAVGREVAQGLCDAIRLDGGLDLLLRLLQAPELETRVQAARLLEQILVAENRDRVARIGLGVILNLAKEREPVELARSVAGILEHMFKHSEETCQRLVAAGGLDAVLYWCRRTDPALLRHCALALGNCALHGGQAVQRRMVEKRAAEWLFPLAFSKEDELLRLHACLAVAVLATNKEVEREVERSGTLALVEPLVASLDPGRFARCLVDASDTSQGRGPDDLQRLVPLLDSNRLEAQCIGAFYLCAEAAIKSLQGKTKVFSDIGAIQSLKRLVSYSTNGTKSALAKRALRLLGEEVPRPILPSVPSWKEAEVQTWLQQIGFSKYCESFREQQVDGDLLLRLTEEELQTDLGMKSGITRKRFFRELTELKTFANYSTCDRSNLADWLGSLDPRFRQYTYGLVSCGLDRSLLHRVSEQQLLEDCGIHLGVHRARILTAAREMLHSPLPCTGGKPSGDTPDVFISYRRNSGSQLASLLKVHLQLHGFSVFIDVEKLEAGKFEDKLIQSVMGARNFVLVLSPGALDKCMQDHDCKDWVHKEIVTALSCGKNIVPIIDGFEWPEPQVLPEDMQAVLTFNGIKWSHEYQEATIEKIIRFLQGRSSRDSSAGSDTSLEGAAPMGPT
# Sequence of Mitogen-activated protein kinase 7 (Homo sapiens) (Q13164 whole entry, looked up, the tested form may be a part): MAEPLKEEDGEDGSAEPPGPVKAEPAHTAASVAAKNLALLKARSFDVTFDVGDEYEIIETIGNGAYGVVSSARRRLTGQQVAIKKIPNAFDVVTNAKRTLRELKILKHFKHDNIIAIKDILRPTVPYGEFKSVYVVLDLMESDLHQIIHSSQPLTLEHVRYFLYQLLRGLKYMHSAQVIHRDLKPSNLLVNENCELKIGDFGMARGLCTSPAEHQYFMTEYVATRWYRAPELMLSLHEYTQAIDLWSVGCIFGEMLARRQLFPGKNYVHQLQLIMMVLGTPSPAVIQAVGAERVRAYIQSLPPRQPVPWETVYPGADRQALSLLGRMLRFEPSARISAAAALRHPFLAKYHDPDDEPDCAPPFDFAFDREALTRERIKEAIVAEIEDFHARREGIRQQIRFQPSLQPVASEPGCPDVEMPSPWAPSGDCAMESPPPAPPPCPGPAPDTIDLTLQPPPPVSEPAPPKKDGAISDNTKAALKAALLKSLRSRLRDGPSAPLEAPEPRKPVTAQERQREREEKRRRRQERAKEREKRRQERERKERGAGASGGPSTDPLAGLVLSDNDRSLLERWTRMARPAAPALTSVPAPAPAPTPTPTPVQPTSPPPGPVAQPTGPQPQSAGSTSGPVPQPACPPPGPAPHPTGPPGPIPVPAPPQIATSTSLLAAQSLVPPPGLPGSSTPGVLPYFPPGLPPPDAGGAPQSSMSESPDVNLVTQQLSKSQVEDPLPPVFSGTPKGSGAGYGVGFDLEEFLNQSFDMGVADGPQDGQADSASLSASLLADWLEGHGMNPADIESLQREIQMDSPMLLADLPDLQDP
compound,measurement,setting,value
CC1CC2C3CCC4=CC(=O)C=C[C@]4(C)[C@@]3(F)[C@@H](O)C[C@]2(C)[C@@]1(O)C(=O)CO (stereo partly drawn),period change,[1],-0.45 h (inactive)
same,parasite load remaining,[2],123% (inactive)
same,viability,[2],71.5%
same,inhibition,[3],-1% (inactive)
same,fluorescence ratio (interference),[4],1 (inactive)
same,red/green cell ratio (normalised),[5],1.04 (inactive)
same,normalised cell number,[5]; [21],1.32
same,normalised cell number,[5]; [22],1.37
same,outcome,[6],inactive
same,outcome,[7],inactive
same,outcome,[8],inactive
same,outcome,[9],inactive
same,fold change,[10]; [23],0.94 (inactive)
same,fold change,[10]; [24],1.79
same,cell count,[10]; [25],7510
same,cell count,[10]; [26],7990
same,outcome,[11],inactive
same,z-score,[12],1.44 (inactive)
CC(C)(CO)[C@@H](O)C(=O)NCCC(=O)O,parasite load remaining,[2],90.7% (inactive) and 34.6% (inactive)
same,viability,[2],107% and 75%
same,red/green cell ratio (normalised),[5],1.39 (inactive)
same,normalised cell number,[5]; [21],0.63
same,normalised cell number,[5]; [22],0.88
same,outcome,[13],inactive
same,outcome,[6],inactive
same,outcome,[7],inactive
same,outcome,[8],inactive
same,outcome,[14],inactive
same,outcome,[9],inactive
same,outcome,[15],inactive
same,outcome,[16],inactive
same,fold change,[10]; [23],0.92 (inactive) and 0.869 (inactive) and 0.91 (inactive)
same,fold change,[10]; [24],0.716 and 3.95 and 1.15
same,cell count,[10]; [25],9860 and 12000 and 9850
same,cell count,[10]; [26],10700 and 13800 and 10800
same,z-score,[17]; [27],-0.406 (inactive) and -0.744 (inactive)
same,z-score,[17]; [28],0.568 and -1.28
same,remaining NAD,[18],10 nM (inactive)
same,luciferase signal,[19],68 AU (inactive)
same,z-score,[12],-0.065 (inactive)
CC(C)NC[C@H](O)COc1cccc2ccccc12,period change,[1],0.145 h (inactive)
same,parasite load remaining,[2],76% (inactive) and 69.1% (inactive) and 147% (inactive)
same,viability,[2],78.7% and 93.4% and 161%
same,inhibition,[3],-3% (inactive)
same,fluorescence ratio (interference),[4],1 (inactive)
same,red/green cell ratio (normalised),[5],1.36 (inactive)
same,normalised cell number,[5]; [21],1
same,normalised cell number,[5]; [22],1.37
same,outcome,[11],inactive
same,z-score,[17]; [27],-0.245 (inactive)
same,z-score,[17]; [28],-0.593
same,z-score,[12],-0.055 (inactive) and 0.085 (inactive) and -0.035 (inactive)
N#CC(c1ccc(Cl)cc1)c1c(Cl)cc(-n2ncc(=O)[nH]c2=O)cc1Cl (stereo not drawn),parasite load remaining,[2],30.6% (inactive)
same,viability,[2],99%
same,red/green cell ratio (normalised),[5],0.84 (inactive)
same,normalised cell number,[5]; [21],1.03
same,normalised cell number,[5]; [22],0.86
same,AC50,[6],23.5 µM (active)
same,outcome,[14],inactive
same,AC50,[9],13.2 µM (active)
same,outcome,[15],inactive
same,fold change,[10]; [23],0.879 (inactive) and 0.842 (inactive)
same,fold change,[10]; [24],1.15 and 1.36
same,cell count,[10]; [25],7450 and 8470
same,cell count,[10]; [26],8480 and 10000
same,z-score,[17]; [27],-0.404 (inactive) and -1.37 (inactive) and -0.711 (inactive)
same,z-score,[17]; [28],0.144 and -0.703 and -0.429
same,remaining NAD,[18],10 nM (inactive)
same,z-score,[12],-0.445 (inactive)
N#C[C@@H]1C[C@@H]2C[C@@H]2N1C(=O)[C@@H](N)C12CC3CC(CC(O)(C3)C1)C2,red/green cell ratio (normalised),[5],0.9 (inactive)
same,normalised cell number,[5]; [21],1.31
same,normalised cell number,[5]; [22],1.19
same,outcome,[13],inactive
same,outcome,[7],inactive
same,outcome,[8],inactive
same,outcome,[14],inactive
same,outcome,[20],inactive
same,outcome,[16],inactive
same,fold change,[10]; [23],0.886 (inactive)
same,fold change,[10]; [24],0.64
same,cell count,[10]; [25],8720
same,cell count,[10]; [26],9840
same,remaining NAD,[18],10 nM (inactive)
